Compounds with a hit are over-represented: about 6.2% of the library has one in this group of screens.
ATXN2 expr inh – Primary qHTS for Inhibitors of ATXN expression. HEK-293 ATXN2-luciferase reporter, luminescence, 24 h. Potency, µM (highest dose often 57 µM), without a hit: at the highest dose activity change, negative = inhibition, usual class: inhibitors. hit rate 0.72% among 360,000. AID 1745845, 2022; also: % is scaled to controls: 0 for no effect and ±100 for the full control effect; nearly all actives have a fitted effect of over 55% in size
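ATXN2-luciferase reporter cells (luciferase flanked by upstream and downstream ATXN2 gene portions) were treated 24 h at 37 °C with compounds at up to 57 uM. SteadyGlo luminescence gave expression; GF-AFC fluorescence gave viability.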
HT1080 IDH1KD tx – qHTS for induction of synthetic lethality in tumor cells producing 2HG: qHTS for the HT-1080-IDH1KD cell line; HT-1080 IDH1 knockdown viability, ATP luminescence, 48 h; Potency, µM (series often up to 46.1 µM), for the others: top-dose activity, negative = toxicity, actives largely listed as cytotoxic; hit rate 2% among 360,000; AID 686971, 2013;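 also: 0% = DMSO wells and -100% = cell-free medium wells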
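CellTiter-Glo luminescence after 48 h compound exposure at 37 degrees C of IDH1-knockdown HT-1080 cells in 5% FBS RPMI. %Activity scaled between DMSO wells and cell-free media wells, with curves fitted and assigned curve classes.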
HT1080-NT tox – qHTS for induction of synthetic lethality in tumor cells producing 2HG: qHTS for the HT-1080-NT fibrosarcoma cell line | HT-1080-NT fibrosarcoma viability, CellTiter-Glo ATP luminescence, 48 h | AID 686970, 2013 | hit rate 1.6% among 360,000 | Potency, µM (top dose mostly 46.1 µM), for the others: at the highest dose activity, negative = less viability, most hits filed as cytotoxic;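 also: NT is the 2HG producing partner of a matched IDH1 knockdown line; 0% = DMSO-treated cells and -100% = media-only wells without cells; nearly all actives have a fitted effect of over 55% in size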
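A 48-hour cytotoxicity screen used HT-1080-NT cells plated 2 hours before compound delivery. ATP-based CellTiter-Glo luminescence measured viability, normalized to DMSO and no-cell controls.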
KB-3-1 cytotox – qHTS assay for MDR1-selective chemotherapeutics: Primary screen using the parental adenocarcinoma cell KB-3-1. KB-3-1 viability, CellTiter-Glo ATP luminescence, 72 h. Potency, µM (top dose mostly 46.1 µM), most hits filed as cytotoxic. hit rate 1.4% among 400,000. AID 1347075, 2019; also: % is scaled to controls: 0 for no effect and ±100 for the full control effect; nearly all actives have a fitted effect of over 60% in size
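Multi-concentration cytotoxicity screen in KB-3-1 cells grown in DMEM lacking phenol red with 10% FBS. After 72 h at 37 °C with compound, ATP-dependent luminescence was recorded.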
S2 tox – Viability Counterscreen for Primary qHTS for Inhibitors of ATXN expression; S2 cells (HEK-293 line with an ATXN2-luciferase reporter) viability, CellTiter-Fluor protease fluorescence, 24 h; Potency, µM (top dose mostly 56.7 µM), hits mostly cytotoxic; hit rate 0.49% among 400,000; AID 651635, 2014; also: nearly all actives have a fitted effect of over 40% in size
KB-V1 MDR tox – qHTS assay for MDR1-selective chemotherapeutics: Primary screen using the drug-selected MDR subline cells KB-V1; Potency, µM (top dose mostly 46.1 µM), actives largely listed as cytotoxic; hit rate 3.4% among 400,000; KB-V1 MDR cells viability, CellTiter-Glo, 72 h; AID 1347076, 2019; also: % is scaled to controls: 0 for no effect and ±100 for the full control effect; nearly all actives have a fitted effect of over 60% in size
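KB-V1 cells (P-gp-expressing MDR subline of KB-3-1) in phenol-red-free DMEM with 10% FBS were exposed to library compounds over a concentration series for 72 h at 37 degrees C. Viability read by CellTiter-Glo luminescence; concentration-effect curves fitted after normalization.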
The depositor's hits bear a star. Calls follow the shape of the dose curve; as a rule, active = well fitted curve in the direction sought with a large enough effect; inconclusive = small, poorly fitted or top-dose-only effect, or another doubt; inactive = no such curve, though single readings can be large; an effect the other way counts as inactive or inconclusive. Potency is read from the fitted curve at half-maximal effect.

Results for CCOc1ccc2nc(NC(=O)c3ccccc3)sc2c1 ?
ATXN2 expr inh: 2.9%; KB-3-1 cytotox: inconclusive; S2 tox: inconclusive; KB-V1 MDR tox: inconclusive

Results for CC(=O)Nc1ccc([C@H](C)C(=O)Nc2ncc(C(C)C)s2)cc1 ?
ATXN2 expr inh: 0.344µM*

Results for Cn1cccc1/C=C1\CC(C(C)(C)C)C/C(=C\c2cccn2C)C1=O (stereo not given) ?
ATXN2 expr inh: -13.4%; HT1080 IDH1KD tx: -2.5%; HT1080-NT tox: 5.1%; KB-3-1 cytotox: inconclusive; S2 tox: inactive; KB-V1 MDR tox: 4.11µM*

How did COc1ccccc1/C=C/C1(C(=O)NC2CCCC2)CC(=O)N1c1ccc(F)cc1 (stereo not given) do in these assays?
ATXN2 expr inh: 17.8µM*; HT1080 IDH1KD tx: 8.2µM*; HT1080-NT tox: inconclusive; KB-3-1 cytotox: inactive; KB-V1 MDR tox: inconclusive

How did COC(=O)c1cccc(Nc2c(-c3ccc(SC)cc3)nc3nc[nH]n23)c1 do in these assays?
ATXN2 expr inh: 7.4%; KB-3-1 cytotox: inactive; S2 tox: inactive; KB-V1 MDR tox: inactive

How did Cc1ccc(-n2nnnc2SCC(=O)Nc2cccnc2Cl)cc1 do in these assays?
ATXN2 expr inh: -10.2%; HT1080 IDH1KD tx: -14.5%; HT1080-NT tox: -5.2%; KB-3-1 cytotox: inactive; S2 tox: inactive; KB-V1 MDR tox: inactive

How did COC(=O)CCS(=O)(=O)c1nc(-c2ccccc2)cc(C(F)(F)F)n1 do in these assays?
ATXN2 expr inh: inconclusive; HT1080 IDH1KD tx: 3.55µM*; HT1080-NT tox: 7.08µM*; KB-3-1 cytotox: inactive; KB-V1 MDR tox: inconclusive

Results for Cc1cc(C)c2sc(N(CCCN(C)C)C(=O)c3ccc(S(=O)(=O)N(C)Cc4ccccc4)cc3)nc2c1 ?
ATXN2 expr inh: inconclusive; HT1080 IDH1KD tx: -21.5%; HT1080-NT tox: -17.6%; KB-3-1 cytotox: inconclusive; KB-V1 MDR tox: 20.6µM*

What do the screens show for `O=C(NC[C@H](O)CO)c1ccncc1Nc1ccc(I)cc1F`?
ATXN2 expr inh: 2.2%

How did Cc1[nH]ccc2cc3nc4ccccc4c3cc12 do in these assays?
HT1080 IDH1KD tx: inconclusive; HT1080-NT tox: 14.6µM*; KB-3-1 cytotox: inconclusive; KB-V1 MDR tox: 10.3µM*

What do the screens show for `CCCNC(=O)c1ccc2c(c1)N=C(C)c1c(C)ccc(C)c1S2`?
ATXN2 expr inh: -7.3%; KB-3-1 cytotox: 0.82µM*; S2 tox: inconclusive; KB-V1 MDR tox: inconclusive

How did O=C(O)CSCC(=O)NC1CCSC1=O (stereo not given) do in these assays?
ATXN2 expr inh: 1.8%; S2 tox: inactive

Results for COc1ccccc1N1CCN(C(=O)c2c(-c3c(F)cccc3Cl)noc2C)CC1 ?
ATXN2 expr inh: -21.3%; HT1080 IDH1KD tx: inconclusive; HT1080-NT tox: inconclusive; KB-3-1 cytotox: inconclusive; S2 tox: inactive; KB-V1 MDR tox: inconclusive

How did CC(=O)N1CCN(c2ccc(NCc3ccc(F)cc3)cc2)CC1 do in these assays?
ATXN2 expr inh: -12.2%; HT1080 IDH1KD tx: 4.7%; HT1080-NT tox: 9.0%; KB-3-1 cytotox: inactive; S2 tox: inconclusive; KB-V1 MDR tox: inactive

How did CC1C=CC=CC=CC=CC=CC=CC=CC(OC2OC(C)C(O)C(N)C2O)CC2OC(O)(CC(O)CC(O)C(O)CCC(O)CC(O)CC(=O)OC(C)C(C)C1O)CC(O)C2C(=O)O (stereo not given) do in these assays?
ATXN2 expr inh: -5.0%; HT1080 IDH1KD tx: 9.2µM*; HT1080-NT tox: 4.61µM*; KB-3-1 cytotox: 4.11µM*; S2 tox: inconclusive; KB-V1 MDR tox: inconclusive

Results for Cc1ccccc1-n1cc(CNC(=O)CN2Cc3ccccc3OC(C)C2)cn1 (stereo not given) ?
S2 tox: inactive

What do the screens show for `Cc1ccc(CNC(=O)C2CCCN(S(=O)(=O)c3ccc4c(ccn4C)c3)C2)cc1` (stereo not given)?
ATXN2 expr inh: 11.9%; KB-3-1 cytotox: inactive; S2 tox: inactive; KB-V1 MDR tox: inactive

Results for COc1c(Cl)cc(Cl)cc1CNCCSc1nnnn1C ?
ATXN2 expr inh: 5.0%; KB-3-1 cytotox: inactive; S2 tox: inactive; KB-V1 MDR tox: inactive

What do the screens show for `C[C@H](CO)N1C[C@H](C)[C@@H](CN(C)CC2CCOCC2)Oc2cc(C#Cc3ccccc3F)ccc2S1(=O)=O`?
ATXN2 expr inh: inconclusive; HT1080 IDH1KD tx: -19.7%; HT1080-NT tox: -19.2%; KB-3-1 cytotox: inactive; S2 tox: inactive; KB-V1 MDR tox: inconclusive

How did Cc1ccc2[nH]c(-c3cccc(F)c3)cc(=O)c2c1 do in these assays?
ATXN2 expr inh: 14.3%; HT1080 IDH1KD tx: 1.46µM*; HT1080-NT tox: 1.64µM*; KB-3-1 cytotox: 0.411µM*; S2 tox: inactive; KB-V1 MDR tox: inactive

How did CC(=O)Nc1cccc(-c2ccnc3c2CC(C(=O)Nc2ccc4c(c2)OCO4)O3)c1 (stereo not given) do in these assays?
ATXN2 expr inh: -19.2%; HT1080 IDH1KD tx: 2.31µM*; HT1080-NT tox: inconclusive; KB-3-1 cytotox: 5.17µM*; S2 tox: inconclusive; KB-V1 MDR tox: inactive

What do the screens show for `Cc1cc2nc(N3CCC(NC(C)c4nc(-c5ccccn5)no4)CC3)nc(C)c2cc1C` (stereo not given)?
S2 tox: inactive

How did C=C(NC(=O)C(=C)NC(=O)c1csc(C2=NC3c4csc(n4)C4NC(=O)c5csc(n5)C(C(C)(O)C(C)O)NC(=O)C5CSC(=N5)/C(=C/C)NC(=O)C(C(C)O)NC(=O)c5csc(n5)C3(CC2)NC(=O)C(C)NC(=O)C(=C)NC(=O)C(=C)NC(=O)C(C(C)C)NC2C=Cc3c(C(C)O)cc(nc3C2O)C(=O)OC4C)n1)C(N)=O (stereo not given) do in these assays?
ATXN2 expr inh: inconclusive; HT1080 IDH1KD tx: 5.17µM*; HT1080-NT tox: inconclusive; KB-3-1 cytotox: inconclusive; S2 tox: 2.67µM*; KB-V1 MDR tox: inconclusive

How did Cc1ccc(-c2nnc(N3CCN(C(=O)COc4cccc(C)c4)CC3)c3ccccc23)cc1 do in these assays?
ATXN2 expr inh: -27.6%; HT1080 IDH1KD tx: -20.3%; HT1080-NT tox: -0.9%; KB-3-1 cytotox: inconclusive; S2 tox: inactive; KB-V1 MDR tox: inconclusive

Results for Cc1ccc2oc(=O)c3cc(C(=O)NCCCOC(C)C)sc3c2c1 ?
ATXN2 expr inh: 7.0%; KB-3-1 cytotox: inactive; S2 tox: inactive; KB-V1 MDR tox: inactive

Results for c1ccc(-c2nnc(-c3ccco3)n2-c2ccccc2)cc1 ?
ATXN2 expr inh: 7.1%; HT1080 IDH1KD tx: 0.6%; HT1080-NT tox: 14.4%; KB-3-1 cytotox: inactive; S2 tox: inactive; KB-V1 MDR tox: 18.4µM*
